Experimental data from the supplement of paper PMC10849652.
The full data set covers some 7,900 targets. This sample favours those with a hit. About 0.6% of all pairs of compound and target were hits. Unmarked numbers belong to inactive results.

What was measured:
Experiment in all cases: log2 fold change, soluble protein after heating vs DMSO (PISA); higher = thermal stabilisation; K562 cells, 10 uM, 30 min; active = over 0.2 and 3.5 SD of the protein, either way, in both replicates (recomputed)
[1] = target: ZW10 (UniProt O43264)
Summary of the method: (§1)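 Soluble protein was defined as the supernatant after 21,000xg for 90 min. It came from K562 cells at 2×10^6 cells/mL given 10 μM compound for 30 min, heated in aliquots for 3 min across 48°C-58°C, pooled, and extracted in PBS with 0.5% NP-40 at 4°C, and was quantified by TMTpro 16plex LC-MS/MS with equalised channel sums. Thermal stability against control samples, from duplicates, is reported as log2 fold change.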

[2] = target: ZWILCH (UniProt Q9H900)
Summary of the method: as §1

[3] = target: ZYG11B (UniProt Q9C0D3)
Summary of the method: as §1

ZW10, sequence (O43264 whole entry, looked up): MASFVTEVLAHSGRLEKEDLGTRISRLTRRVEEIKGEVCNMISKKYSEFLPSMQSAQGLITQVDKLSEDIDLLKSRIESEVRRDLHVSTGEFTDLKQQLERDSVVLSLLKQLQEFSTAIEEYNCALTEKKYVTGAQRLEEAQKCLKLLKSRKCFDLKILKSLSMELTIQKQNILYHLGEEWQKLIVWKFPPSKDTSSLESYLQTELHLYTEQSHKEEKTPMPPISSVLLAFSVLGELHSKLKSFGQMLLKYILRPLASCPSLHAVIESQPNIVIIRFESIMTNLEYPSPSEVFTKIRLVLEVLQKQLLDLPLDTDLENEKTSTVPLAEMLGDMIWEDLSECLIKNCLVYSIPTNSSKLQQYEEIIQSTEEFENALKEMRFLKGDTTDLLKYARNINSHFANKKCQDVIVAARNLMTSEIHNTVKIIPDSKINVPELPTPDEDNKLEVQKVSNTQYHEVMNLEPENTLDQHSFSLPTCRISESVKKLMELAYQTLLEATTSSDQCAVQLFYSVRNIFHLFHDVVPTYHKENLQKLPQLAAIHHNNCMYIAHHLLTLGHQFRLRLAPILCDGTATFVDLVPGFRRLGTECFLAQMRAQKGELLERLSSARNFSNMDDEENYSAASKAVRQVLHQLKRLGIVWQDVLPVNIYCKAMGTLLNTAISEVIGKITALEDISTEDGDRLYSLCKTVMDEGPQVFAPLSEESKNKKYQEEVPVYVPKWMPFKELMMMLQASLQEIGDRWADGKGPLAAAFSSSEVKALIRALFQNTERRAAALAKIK
ZYG11B, sequence (Q9C0D3 whole entry, looked up): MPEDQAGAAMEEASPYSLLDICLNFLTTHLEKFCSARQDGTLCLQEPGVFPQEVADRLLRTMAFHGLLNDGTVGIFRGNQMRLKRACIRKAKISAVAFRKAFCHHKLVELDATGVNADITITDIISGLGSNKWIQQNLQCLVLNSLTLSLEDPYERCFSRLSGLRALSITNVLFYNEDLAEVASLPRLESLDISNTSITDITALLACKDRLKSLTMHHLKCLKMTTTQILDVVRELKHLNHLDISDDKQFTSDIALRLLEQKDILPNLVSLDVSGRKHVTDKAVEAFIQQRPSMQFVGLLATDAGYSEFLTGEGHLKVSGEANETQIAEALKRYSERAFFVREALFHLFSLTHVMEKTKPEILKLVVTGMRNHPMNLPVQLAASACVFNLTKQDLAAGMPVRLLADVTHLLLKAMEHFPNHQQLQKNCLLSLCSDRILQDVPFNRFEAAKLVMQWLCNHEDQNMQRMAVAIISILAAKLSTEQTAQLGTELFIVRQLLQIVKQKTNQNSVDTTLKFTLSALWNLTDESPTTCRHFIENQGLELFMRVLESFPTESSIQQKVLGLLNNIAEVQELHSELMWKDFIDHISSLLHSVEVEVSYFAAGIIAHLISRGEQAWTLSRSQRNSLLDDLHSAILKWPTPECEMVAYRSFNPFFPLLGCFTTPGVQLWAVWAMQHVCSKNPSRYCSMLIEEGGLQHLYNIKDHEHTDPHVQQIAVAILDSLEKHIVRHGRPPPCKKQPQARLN
ZWILCH, sequence (Q9H900 whole entry, looked up): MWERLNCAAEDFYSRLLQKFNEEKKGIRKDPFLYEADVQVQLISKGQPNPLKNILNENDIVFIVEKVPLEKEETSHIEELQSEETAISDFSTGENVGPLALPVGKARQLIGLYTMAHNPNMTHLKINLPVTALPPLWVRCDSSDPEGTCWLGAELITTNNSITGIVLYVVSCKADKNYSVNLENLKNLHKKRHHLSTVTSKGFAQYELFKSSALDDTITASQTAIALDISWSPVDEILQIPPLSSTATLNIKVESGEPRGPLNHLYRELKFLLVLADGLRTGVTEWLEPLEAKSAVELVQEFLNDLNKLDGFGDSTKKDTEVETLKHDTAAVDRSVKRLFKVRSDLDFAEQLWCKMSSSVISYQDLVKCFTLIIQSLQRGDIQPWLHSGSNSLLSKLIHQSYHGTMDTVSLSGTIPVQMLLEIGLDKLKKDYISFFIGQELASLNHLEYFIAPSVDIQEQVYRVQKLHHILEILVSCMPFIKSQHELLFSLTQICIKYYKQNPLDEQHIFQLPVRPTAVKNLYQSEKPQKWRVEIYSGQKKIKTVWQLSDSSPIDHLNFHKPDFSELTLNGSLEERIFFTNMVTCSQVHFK

SMILES	log2 fold change [1]	log2 fold change [2]	log2 fold change [3]
CCN(CC)Cc1ccc2cc(COC(=O)Nc3ccc(C(=O)NO)cc3)ccc2c1 [givinostat]	0.096	0.046	-0.009
COc1ccc(Cn2ccc3ccc(C(=O)NO)cc32)cc1	-0.004	0.019	0.052
Cc1ccc(NC(=O)c2cccc(C(C)(C)C#N)c2)cc1Nc1ccc2ncn(C)c(=O)c2c1	0.015	0	-0.006
CCN(CCCOc1ccc2c(Nc3cc(CC(=O)Nc4cccc(F)c4)[nH]n3)ncnc2c1)CCOP(=O)(O)O [barasertib]	0.055	0.064	0.044
Cc1cccc(CC(=O)N2CCc3c2ccc(-c2cn(C)c4ncnc(N)c24)c3F)n1	0.034	0.027	-0.031
CC[C@@H]1C(=O)N(C)c2cnc(Nc3ccc(C(=O)N[C@H]4CC[C@H](N5CCN(CC6CC6)CC5)CC4)cc3OC)nc2N1C(C)C [volasertib]	-0.399 (active)	-0.266 (active)	0.002
NCC(=O)Nc1ccc(-n2nc(C(F)(F)F)cc2-c2ccc3c(ccc4ccccc43)c2)cc1	-0.007	-0.068	-0.045
O=C(Nc1nc2ccccc2n1CCN1CCOCC1)c1cccc([N+](=O)[O-])c1 [IRAK-1-4 Inhibitor I]	-0.076	-0.042	0.044
